# Test results reported in the supplement of paper PMC8728848.
# The sample as a whole holds a higher share of the strongest signals than the screen did.
# B1: GSL-I (Griffonia simplicifolia) (protein)
# chain: FNLPNFWSDVKDNIIFQGDANTTAGTLQLCKTNQYGNPLQYRAGRALYSDPVQLWDNKTGSVASFYTEFTFFLKITGDGPADGLAFFLAPPDSDVKDAGAYLGLFNKSTATQPSKNQVVAVEFDTWKNTDFPEPSYRHIGINVNSIVSVATKRWEDSDIFSGKIATARISYDGSAKILTVVLSYPDGADYILSHSVDLSKNLPNPIRVGISASTGANQFLTVYVLSWRFSSALQSTSVNAAMGPEIIRTVV
# Legend:
# Assay in all cases: glycan array binding signal (z-score within array); higher = stronger binding
# Details in all cases: glycan notation: IUPAC condensed, linker removed
# [1] = biological target: Fuc(a1-2)Gal(b1-3)GalNAc(a1-3)[Fuc(a1-2)]Gal(b1-4)GlcNAc
# Method in brief: (§1)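 Glycan array data came from 3228 arrays in the Consortium for Functional Glycomics database, and only arrays with an available protein sequence were kept. Glycan names were put into IUPAC-condensed notation, and columns mapping to the same glycan were averaged. The binding signal is a within-array Z-score, averaged across arrays of one protein sequence run at different concentrations or buffers and across linkers. A negative Z-score can be read as non-binding.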
# [2] = biological target: Fuc(a1-2)Gal(b1-4)Fuc(a1-3)]GlcNAc(b1-2)Man(a1-3)[Fuc(a1-2)Gal(b1-4)[Fuc(a1-3)]GlcNAc(b1-2)Man(a1-6)]Man(b1-4)GlcNAc(b1-4)GlcNAc
# Method in brief: as §1
# [3] = biological target: Fuc(a1-2)Gal6S(b1-4)Glc6S
# Method in brief: as §1
# [4] = biological target: Fuc(a1-2)[GalNAc(a1-4)]Gal(b1-4)GlcNAc
# Method in brief: as §1
# [5] = biological target: Fuc(a1-3)[Gal(b1-4)]Glc6S
# Method in brief: as §1
# [6] = biological target: Fuc(a1-3)[Gal(b1-4)]GlcNAc(b1-2)Man(a1-3)[Fuc(a1-3)[Gal(b1-4)]GlcNAc(b1-2)Man(a1-6)]Man(b1-4)GlcNAc(b1-4)GlcNAc
# Method in brief: as §1
# [7] = biological target: Fuc(a1-3)[Gal(b1-4)]GlcNAc(b1-3)Gal(b1-4)[Fuc(a1-3)]GlcNAc(b1-3)Gal(b1-4)[Fuc(a1-3)]GlcNAc
# Method in brief: as §1
# [8] = biological target: Fuc(a1-3)[Gal(b1-4)]GlcNAc(b1-4)Gal(b1-4)[Fuc(a1-3)]GlcNAc
# Method in brief: as §1
# Fuc(a1-4)GlcNAc = biological target: Fuc(a1-4)GlcNAc
# Method in brief: as §1
# Fuc(b1-3)GlcNAc = biological target: Fuc(b1-3)GlcNAc
# Method in brief: as §1
# Gal(a1-3)Gal = biological target: Gal(a1-3)Gal
# Method in brief: as §1
# [9] = biological target: Gal(a1-3)Gal(b1-4)GlcNAc(b1-2)Man(a1-3)[Gal(a1-3)Gal(b1-4)GlcNAc(b1-2)Man(a1-6)]Man(b1-4)GlcNAc(b1-4)GlcNAc
# Method in brief: as §1
# [10] = biological target: Gal(a1-3)Gal(b1-4)[Fuc(a1-3)]GlcNAc
# Method in brief: as §1
# [11] = biological target: Gal(a1-3)Gal(b1-4)[Fuc(a1-3)]GlcNAc(b1-2)Man(a1-3)[Gal(a1-3)Gal(b1-4)[Fuc(a1-3)]GlcNAc(b1-2)Man(a1-6)]Man(b1-4)GlcNAc(b1-4)GlcNAc
# Method in brief: as §1
# [12] = biological target: Gal(a1-4)Gal(b1-3)GlcNAc(b1-2)Man(a1-3)[Gal(a1-4)Gal(b1-3)GlcNAc(b1-2)Man(a1-6)]Man(b1-4)GlcNAc(b1-4)GlcNAc
# Method in brief: as §1
# Gal(a1-4)Gal(b1-4)GlcNAc = biological target: Gal(a1-4)Gal(b1-4)GlcNAc
# Method in brief: as §1
# [13] = biological target: Gal(a1-4)Gal(b1-4)GlcNAc(b1-2)Man(a1-3)[Gal(a1-4)Gal(b1-4)GlcNAc(b1-2)Man(a1-6)]Man(b1-4)GlcNAc(b1-4)GlcNAc
# Method in brief: as §1
# Gal(a1-4)GlcNAc = biological target: Gal(a1-4)GlcNAc
# Method in brief: as §1
# Gal(b1-3)GlcNAc(b1-2)Man = biological target: Gal(b1-3)GlcNAc(b1-2)Man
# Method in brief: as §1
# [14] = biological target: Gal(b1-3)GlcNAc(b1-3)Gal(b1-4)Glc
# Method in brief: as §1
# [15] = biological target: Gal(b1-3)GlcNAc(b1-3)Gal(b1-4)GlcNAc
# Method in brief: as §1
# [16] = biological target: Gal(b1-3)GlcNAc(b1-3)GalNAc
# Method in brief: as §1
# [17] = biological target: Gal(b1-3)[GlcNAc(b1-6)]GalNAc
# Method in brief: as §1
# [18] = biological target: Gal(b1-4)GlcNAc(b1-3)[Gal(b1-4)GlcNAc(b1-6)]GalNAc
# Method in brief: as §1
# Gal(b1-4)GlcNAc6P = biological target: Gal(b1-4)GlcNAc6P
# Method in brief: as §1
# GalNAc(a1-3)Gal = biological target: GalNAc(a1-3)Gal
# Method in brief: as §1
# GalNAc(a1-3)GalNAc = biological target: GalNAc(a1-3)GalNAc
# Method in brief: as §1
# [19] = biological target: GalNAc(a1-3)GalNAc(a1-3)Gal(a1-4)Gal(b1-4)GlcNAc
# Method in brief: as §1
# [20] = biological target: GalNAc(b1-3)Gal(a1-6)Gal(b1-4)Glc
# Method in brief: as §1
# GalNAc(b1-3)GalNAc = biological target: GalNAc(b1-3)GalNAc
# Method in brief: as §1
# [21] = biological target: GalNAc(b1-4)GlcNAc(b1-2)Man
# Method in brief: as §1
# [22] = biological target: GlcNAc(a1-3)Gal(b1-4)GlcNAc
# Method in brief: as §1
# [23] = biological target: GlcNAc(b1-2)[GlcNAc(b1-6)]Man(a1-6)[GlcNAc(b1-2)Man(a1-3)]Man(b1-4)GlcNAc(b1-4)GlcNAc
# Method in brief: as §1
# [24] = biological target: GlcNAc(b1-3)Gal(b1-4)GlcNAc(b1-3)Gal(b1-4)GlcNAc(b1-2)[GlcNAc(b1-3)Gal(b1-4)GlcNAc(b1-3)Gal(b1-4)GlcNAc(b1-6)]Man(a1-6)[GlcNAc(b1-3)Gal(b1-4)GlcNAc(b1-3)Gal(b1-4)GlcNAc(b1-2)Man(a1-3)]Man(b1-4)GlcNAc(b1-4)[Fuc(a1-6)]GlcNAc
# Method in brief: as §1
# [25] = biological target: GlcNAc(b1-3)Gal(b1-4)GlcNAc(b1-6)[GlcNAc(b1-3)]Gal(b1-4)GlcNAc
# Method in brief: as §1
# GlcNAc(b1-3)Man = biological target: GlcNAc(b1-3)Man
# Method in brief: as §1
# Kdn(a2-3)Gal(b1-3)GalNAc = biological target: Kdn(a2-3)Gal(b1-3)GalNAc
# Method in brief: as §1
# [26] = biological target: Man(a1-2)Man(a1-3)[Man(a1-2)Man(a1-6)]Man(a1-6)[Man(a1-2)Man(a1-2)Man(a1-3)]Man(b1-4)GlcNAc(b1-4)GlcNAc
# Method in brief: as §1
# [27] = biological target: Man(a1-2)Man(a1-6)[Man(a1-3)]Man(a1-6)[Man(a1-2)Man(a1-2)Man(a1-3)]Man(b1-4)GlcNAc(b1-4)GlcNAc
# Method in brief: as §1
# [28] = biological target: Man(a1-3)[Man(a1-6)]Man(b1-4)GlcNAc(b1-4)[Fuc(a1-6)]GlcNAc
# Method in brief: as §1
# [29] = biological target: Neu5Ac(a2-3)Gal(b1-3)GlcNAc(b1-3)Gal(b1-3)GlcNAc
# Method in brief: as §1
# [30] = biological target: Neu5Ac(a2-3)Gal(b1-4)GlcNAc(b1-2)Man(a1-3)[Neu5Ac(a2-3)Gal(b1-4)GlcNAc(b1-2)Man(a1-6)]Man(b1-4)GlcNAc(b1-4)[Fuc(a1-6)]GlcNAc
# Method in brief: as §1
# [31] = biological target: Neu5Ac(a2-3)Gal(b1-4)GlcNAc(b1-2)Man(a1-3)[Neu5Ac(a2-6)Gal(b1-4)GlcNAc(b1-2)Man(a1-6)]Man(b1-4)GlcNAc(b1-4)GlcNAc
# Method in brief: as §1
# [32] = biological target: Neu5Ac(a2-3)Gal(b1-4)GlcNAc(b1-3)Gal(b1-4)GlcNAc(b1-3)Gal(b1-4)GlcNAc
# Method in brief: as §1
# [33] = biological target: Neu5Ac(a2-3)Gal(b1-4)GlcNAc(b1-3)Gal(b1-4)GlcNAc(b1-3)Gal(b1-4)GlcNAc(b1-2)Man(a1-3)[Neu5Ac(a2-3)Gal(b1-4)GlcNAc(b1-3)Gal(b1-4)GlcNAc(b1-3)Gal(b1-4)GlcNAc(b1-2)Man(a1-6)]GalNAc
# Method in brief: as §1
# [34] = biological target: Neu5Ac(a2-3)Gal(b1-4)[Fuc(a1-3)]GlcNAc(b1-2)Man
# Method in brief: as §1
# [35] = biological target: Neu5Ac(a2-6)Gal(b1-4)GlcNAc(b1-2)Man(a1-6)[Gal(b1-4)GlcNAc(b1-2)Man(a1-3)]Man(b1-4)GlcNAc(b1-4)GlcNAc
# Method in brief: as §1
# [36] = biological target: Neu5Ac(a2-6)Gal(b1-4)GlcNAc(b1-3)Gal(b1-4)GlcNAc(b1-6)[Gal(b1-3)]GalNAc
# Method in brief: as §1
# [37] = biological target: Neu5Ac(a2-6)Gal(b1-4)GlcNAc(b1-3)GalNAc
# Method in brief: as §1
# [38] = biological target: Neu5Ac(a2-6)GalNAc(b1-4)GlcNAc6S
# Method in brief: as §1
# [39] = biological target: Neu5Gc(a2-3)Gal(b1-3)GlcNAc
# Method in brief: as §1
# [40] = biological target: Neu5Gc(a2-3)Gal(b1-4)[Fuc(a1-3)]GlcNAc
# Method in brief: as §1
# [41] = biological target: Neu5Gc(b2-6)Gal(b1-4)GlcNAc
# Method in brief: as §1
binder,measurement,setting,value
B1,glycan array binding signal (z-score),[1],-0.242
same,glycan array binding signal (z-score),[2],0.367
same,glycan array binding signal (z-score),[3],-0.216
same,glycan array binding signal (z-score),[4],7.04
same,glycan array binding signal (z-score),[5],-0.16
same,glycan array binding signal (z-score),[6],-0.232
same,glycan array binding signal (z-score),[7],-0.188
same,glycan array binding signal (z-score),[8],-0.311
same,glycan array binding signal (z-score),Fuc(a1-4)GlcNAc,-0.215
same,glycan array binding signal (z-score),Fuc(b1-3)GlcNAc,-0.236
same,glycan array binding signal (z-score),Gal(a1-3)Gal,0.597
same,glycan array binding signal (z-score),[9],5.7
same,glycan array binding signal (z-score),[10],3.4
same,glycan array binding signal (z-score),[11],0.283
same,glycan array binding signal (z-score),[12],9.69
same,glycan array binding signal (z-score),Gal(a1-4)Gal(b1-4)GlcNAc,1.82
same,glycan array binding signal (z-score),[13],3.15
same,glycan array binding signal (z-score),Gal(a1-4)GlcNAc,4.53
same,glycan array binding signal (z-score),Gal(b1-3)GlcNAc(b1-2)Man,-0.124
same,glycan array binding signal (z-score),[14],-0.194
same,glycan array binding signal (z-score),[15],-0.226
same,glycan array binding signal (z-score),[16],-0.203
same,glycan array binding signal (z-score),[17],-0.102
same,glycan array binding signal (z-score),[18],-0.312
same,glycan array binding signal (z-score),Gal(b1-4)GlcNAc6P,-0.178
same,glycan array binding signal (z-score),GalNAc(a1-3)Gal,6.1
same,glycan array binding signal (z-score),GalNAc(a1-3)GalNAc,2.08
same,glycan array binding signal (z-score),[19],1.85
same,glycan array binding signal (z-score),[20],-0.191
same,glycan array binding signal (z-score),GalNAc(b1-3)GalNAc,-0.272
same,glycan array binding signal (z-score),[21],-0.143
same,glycan array binding signal (z-score),[22],-0.199
same,glycan array binding signal (z-score),[23],-0.121
same,glycan array binding signal (z-score),[24],0.036
same,glycan array binding signal (z-score),[25],-0.255
same,glycan array binding signal (z-score),GlcNAc(b1-3)Man,-0.193
same,glycan array binding signal (z-score),Kdn(a2-3)Gal(b1-3)GalNAc,-0.069
same,glycan array binding signal (z-score),[26],-0.033
same,glycan array binding signal (z-score),[27],-0.302
same,glycan array binding signal (z-score),[28],-0.305
same,glycan array binding signal (z-score),[29],-0.152
same,glycan array binding signal (z-score),[30],-0.283
same,glycan array binding signal (z-score),[31],-0.197
same,glycan array binding signal (z-score),[32],-0.261
same,glycan array binding signal (z-score),[33],2.34
same,glycan array binding signal (z-score),[34],-0.227
same,glycan array binding signal (z-score),[35],0.106
same,glycan array binding signal (z-score),[36],-0.048
same,glycan array binding signal (z-score),[37],-0.128
same,glycan array binding signal (z-score),[38],-0.271
same,glycan array binding signal (z-score),[39],-0.164
same,glycan array binding signal (z-score),[40],-0.153
same,glycan array binding signal (z-score),[41],-0.099
